Cycloheximide cs = counter-screen hit for Shiga toxin inhibitors, cycloheximide; cell reporter, cycloheximide protein synthesis inhibition counterscreen; max response, %; 300,000 compounds, 12% hits; AID 2314; in the data active = max response mostly above about 13%, no sharp cut-off; inactive = mostly below about 14%; also: read at 38.3 µM for the half of the compounds with a filed dose; 0% is about no effect
Shiga toxin inh = inhibitors of Shiga toxin in Vero cells | Vero cells, Shiga toxin protein synthesis inhibition reporter | inhibition, % at 38.7 µM | 290,000 compounds, 9.2% hits; in the data active = inhibition mostly above about 28%, no sharp cut-off; inactive = mostly below about 43%; also: 0% is about no effect
Pf growth 96h = P. falciparum growth inhibition at 96 hour, primary screen for plastid delayed-death inhibitors | P. falciparum luciferase reporter growth, 96 h | Potency, µM (titrated, usually from 28.7 µM), for the others: at the highest dose activity change, negative = inhibition, most hits filed as inhibitors | 320,000 compounds, 6.9% hits | AID 504834; also: potency is read from the fitted curve at half-maximal effect; % is scaled to controls: 0 for no effect and ±100 for the full control effect
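Readout is luminescence from an integrated firefly luciferase in P. falciparum. Red cells, 2% hematocrit and 0.05% parasitemia final, were cultured with compound through two parasite generations (96 hours) at 37 C, 5% CO2.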
Lassa entry inh = blocks Lassa virus binding to or entry into cells. Lassa virus pseudotype entry inhibition, cell reporter. Potency, µM (doses to about 37.9 µM), for the others: at the top dose activity change, negative = inhibition, most hits filed as inhibitors. 300,000 compounds, 1.2% hits; calls by dose curve; tested in HEK293 cells; also: potency is read from the fitted curve at half-maximal effect; % is scaled to controls: 0 for no effect and ±100 for the full control effect; nearly all actives have a fitted effect of over 50% in size
MARV entry inh = inhibitors of Marburg virus binding or cell entry; Potency, µM (highest dose often 37.8 µM), inactives show at the top dose activity change, negative = inhibition, actives largely listed as inhibitors; Marburg virus pseudotyped entry inhibition, cell reporter; 300,000 compounds, 1.8% hits; calls by dose curve; tested in HEK293 cells; also: potency is read from the fitted curve at half-maximal effect; % is scaled to controls: 0 for no effect and ±100 for the full control effect
Pf growth 48h = inhibits P. falciparum growth in the first generation, 48 h | P. falciparum luciferase growth in erythrocytes, 48 h | Potency, µM (doses to about 28.7 µM), without a hit: top-dose activity change, negative = inhibition, most hits filed as inhibitors | 310,000 compounds, 5.9% hits | AID 504832; also: potency is read from the fitted curve at half-maximal effect; % is scaled to controls: 0 for no effect and ±100 for the full control effect
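Luciferase-expressing parasites in RBCs, 2% Hct / 0.1% parasitemia final; RPMI 1640 + 0.5% Albumax; 37 C, 5% CO2, one generation; luminescence read-out, lower signal = inhibition.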
* hit, by the source's call; u = inconclusive; x = no result shown; ! = a repeat was not active; [ ] = remark or other dose. Shown are actives, neighbours in structure and some others; about 19% of the full set was active somewhere. Unless noted, calls follow the shape of the dose curve; as a rule, active = well fitted inhibition curve with a large enough effect; inconclusive = small, poorly fitted or top-dose-only effect, or another doubt; inactive = no such curve, though single readings can be large or run the other way.

SMILES	Cycloheximide cs	Shiga toxin inh	Pf growth 96h	Lassa entry inh	MARV entry inh	Pf growth 48h
Cc1c(C(=O)N(C)C(C)c2ccccn2)oc2c(F)cccc12 (stereo unspecified)	51.3*	75.4*	11.2%	27.4%	u	-0.3%
CC(NC(=O)COc1ccccc1)C1COc2ccccc2O1 (stereo unspecified)	x	x	x	-0.6%	0.0%	x
O=C(CSc1ccc(-c2cccnc2)nn1)Nc1ccccc1C(F)(F)F	7.4	-9.9	10.4µM*	u	-1.7%	-14.5%
O=C(NC(=O)N1CCCCC1)c1ccccc1	14.0*	19.8	1.5%	x	x	0.2%
COc1ccccc1NS(=O)(=O)c1cc(NC(=O)c2ccc(=O)[nH]c2)ccc1N1CCOCC1	-5.7	-8.8	11.7µM*	11.5%	u	u
CC1(C)Cc2nc3sc(C(=O)NCCCO)c(N)c3cc2CO1	28.6*	90.5*	140.9%	x	x	67.3%
CCCCCc1nnc(NC(=O)c2cccc(S(=O)(=O)N3CCOCC3)c2)s1	x	x	u	3.1%	u	u
CCSC1=NC(C)(C)C=C(/C=C/c2ccc(Cl)cc2Cl)N1	3.4	-10.6	u	u	u	x
COC(=O)c1cn(C(=O)c2cc(Cl)ccc2Cl)c2ccccc12	-2.0	x	13.1µM*	-7.8%	15.9%	21.4%
O=C(Cn1c(-c2cccs2)cc2cc(F)ccc21)N1CCN(c2cccc(Cl)c2)CC1	x	x	x	26.5%[46.1 µM]	x	x
O=C(Nc1c(F)cc(F)cc1Br)c1cc(-c2ccco2)on1	11.7	-5.7	10.4%	-12.2%	4.5%	38.1%
COc1ccccc1NC(=O)CSc1nnc(-c2ccco2)n1N	-8.2	-0.8	-1.7%	x	x	13.0%
CCOC(=O)c1c(C)n(C)c2ccc(OC)c(NC(=O)CN3CCC(C(=O)OCC)CC3)c12	9.5	-2.8	3.29µM*	x	x	u
O=c1ccccn1CCOc1ccccc1Cl	19.1*	44.7*	0.9%	u	4.9%	27.4%
Oc1ccc(N=Cc2ccc(-c3cccs3)s2)cc1	7.4	49.5	u	u	u	u
Cc1cccn2c(=O)c(/C=N/O)c(N3CCCC3)nc12	-3.7	-9.5	39.2%	-11.1%	-0.2%	14.7%
C/C=C/c1ccc(OCCCCN2C(=O)NC(C)(C)C2=O)c(OC)c1	13.7*	24.7	u	18.3µM*	u	4.5%
O=C(CCC(=O)N1Cc2ccccc2Oc2ncccc21)NCc1ccccc1Cl	x	x	x	22.8%[46.1 µM]	x	x
CCOc1ccc(N(CC(=O)Nc2ccc(C)c(C)c2)S(=O)(=O)c2c(C)[nH]c(=O)[nH]c2=O)cc1	5.5	25.0	-1.5%	3.3%	3.5%[46.1 µM]	-8.4%
NC(=O)C1CCCN(S(=O)(=O)c2ccccc2)C1 (stereo unspecified)	5.3	16.9	-21.2%	-2.7%	-0.2%	-5.3%
O=C(CSc1n[nH]c(-c2ccccc2)n1)c1ccccc1	51.8*	71.4*	67.5%	x	x	22.5%
Cc1cc(N)ccc1S(C)(=O)=O	5.5	-3.3	53.5%	7.4%	24.0%[46.1 µM]	13.0%
CC[n+]1ccc2cc(OC)c(OC)cc2c1Cc1ccc(OC)c(OC)c1	-1.7	19.9	u	-9.7%	u	1.17µM*
CC(Oc1ccccc1)c1nnc(N)s1 (stereo unspecified)	5.5	4.0	31.6%	5.4%	21.2%[46.1 µM]	24.3%
CSCC[C@H](NC(=O)[C@@H]1Cc2ccccc2CN1)C(=O)Nc1ccc2c(c1)OCCO2	51.7*	87.5*	89.9%	x	x	69.4%
SMILES	Cycloheximide cs	Shiga toxin inh	Pf growth 96h	Lassa entry inh	MARV entry inh	Pf growth 48h
CC(=O)Nc1c(C)nn(-c2ccc(C)c(C)c2)c1C	3.1	-9.4	7.9%	26.0%	u	33.7%
Cn1c(=O)oc2cc(S(=O)(=O)N3CCCC(C(=O)N4CC=C(c5ccccc5)CC4)C3)ccc21 (stereo unspecified)	-4.6	-5.8	-1.7%	x	-3.4%	x
COc1ccccc1CNc1ccc(N2CCOCC2)c(C(=O)O)c1	3.3	-6.8	13.1µM*	9.1%	1.1%	13.2%
Cc1ccc(SCc2cc(=O)[nH]c(/N=C(\N)Nc3ccccc3Sc3ccccc3)n2)cc1	-1.0	2.1	10.4µM*	-8.7%	-13.3%	u
COc1ccc(C(=O)N/C(=C\c2cccc3ccccc23)C(=O)N2CCN(C)CC2)cc1OC	1.0	12.9	9.5%	-3.3%[46.1 µM]	u	5.3%
NNc1ncnc2scc(-c3ccc(Cl)cc3)c12	-2.8	14.4	u	-2.9%	-25.2%	u
CCCN(CC(=O)Nc1ccc(F)c(F)c1F)C(=O)CCc1nc2ccccc2c(=O)[nH]1	x	x	u	8.6%	12.5%	u
O=C(CSCc1ccc(Cl)cc1)Nc1ccc2c(c1)OCCO2	35.6	96.2*	36.8%	4.3%	-4.6%	43.3%
